According to PubChem BioAssay (NCATS):
Where “and” joins values, the source holds several entries; their conditions need not be identical. Equal values may be shown once. Results filed as inconclusive are left out. A call without a number means that no potency is given here. Calls of active or inactive are those of the source. Unless noted, calls follow the shape of the dose curve; as a rule, active = well fitted curve in the direction sought with a large enough effect; inconclusive = small, poorly fitted or top-dose-only effect, or another doubt; inactive = no such curve, though single readings can be large; an effect the other way counts as inactive or inconclusive.

Assays:
[1] = Cell Viability - NIH 3T3 (AID 541); details: NIH 3T3 cell viability, qHTS; activity change, negative = cytotoxicity: at 92.2 µM (top of the series); also: nearly all actives have a fitted effect of over 25% in size
Method in brief: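 Luminescent ATP signal (CellTiter-Glo) served as the viability read-out after NIH 3T3 cells were exposed to compounds over a concentration range for 40 hr at 37 °C. Hill-equation modelling of concentration-response data gave AC50.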

[2] = Cell Viability - H-4-II-E (AID 543); also: nearly all actives have a fitted effect of over 35% in size
Method in brief: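 Luminescent ATP signal (CellTiter-Glo) served as the viability read-out, with cytotoxicity seen as a concentration-dependent ATP drop. Cells were treated for 40 hours in complete medium. AC50 values derive from Hill-equation modelling.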

[3] = Cellular Toxicity (caspase-3) HepG2 (AID 654);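 also: cells exposed to compound for 16 hours before reading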
Method in brief: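 Cells plated 5 hr at 37 °C, compound added, incubated 16 hr at 37 °C. Caspase-Glo 3/7 reagent followed, 20 min at room temperature, then luminescence read. Activation scored as signal increase; AC50 from Hill fit.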

[4] = Cellular Toxicity (caspase-3) Hek293 (AID 664);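 also: cells exposed to compound for 16 h at 37 °C before readout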
Method in brief: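 Cells plated, 5 hr at 37 °C; compounds added; 16 hr at 37 °C; Caspase-Glo 3/7 reagent, 20 min RT; luminescence read. Activation expressed relative to DMSO and 100 uM tamoxifen, AC50 by Hill model.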

[5] = Cellular Toxicity (caspase-3) NIH 3T3 (AID 666);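 also: caspase signal read after 16 h compound exposure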
Method in brief: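 Luminescence from aminoluciferin released by caspase-3/7 cleavage of a peptide substrate served as read-out. Mouse fibroblast NIH 3T3 cells were exposed to compounds over a concentration range for 16 hours, and AC50 values came from standard Hill modelling.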

[6] = MultiTox-Fluor Cytotoxicity Assay - LYMP1-002 - Live Cells (AID 955)
Method in brief: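 Read-out is live-cell protease activity (cell-permeant GF-AFC substrate, fluorescence Ex/Em=405/510), where a decrease indicates acute toxicity. Human lymphoblastoid cells were treated 16 hours at 37 C in a concentration series, and AC50 values came from standard Hill modelling.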

[7] = MultiTox-Fluor Cytotoxicity Assay - LYMP1-003 - Live Cells (AID 962);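 also: cells exposed to compound for 16 hours at 37 °C; cytotoxic hits lower the live-cell protease signal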
Method in brief: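 qHTS, 1536-well; 2500 cells/well LYMP1-003; 5 hr 37 C settle; cpd 16 hr 37 C; MultiTox-Fluor reagent 60 min RT; live-cell protease fluor. 405/510; Hill-fit AC50; tetraoctylammonium bromide pos. ctrl.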

[8] = Cell Viability - LYMP1-003 - Assay at 40 hr (AID 964); also: nearly all actives have a fitted effect of over 60% in size
Method in brief: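 Cells were seeded at 2500 per well and incubated 5 hr at 37 C. Compounds were added across a concentration series and left 40 hr at 37 C. CellTiter-Glo was added for 30 min at room temperature before luminescence reading.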

[9] = Cell Viability - LYMP2-004 (AID 966); also: nearly all actives have a fitted effect of over 65% in size
Method in brief: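 Cells seeded 2500/well, rested 5 hr at 37 C, dosed across a concentration series, incubated 24 hr at 37 C, then CellTiter-Glo added for 30 min at room temperature and luminescence read. Hill fitting gave AC50.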

[10] = Cell Viability - LYMP2-017 (AID 972);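 also: cells exposed to compound for 24 hours at 37 °C; nearly all actives have a fitted effect of over 55% in size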
Method in brief: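 2500 cells/well, 5 h 37 C; cpd 24 h 37 C in complete medium; CellTiter-Glo, 30 min RT; luminescence (ATP). AC50 via Hill fit, qHTS.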

[11] = Cell Viability - LYMP2-019 (AID 973); also: nearly all actives have a fitted effect of over 55% in size
Method in brief: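 Luminescent ATP read-out (CellTiter-Glo, 30 min room temperature) served as the viability measure after 24 hr treatment of lymphoblastoid cells at 37 C. Concentration-response data were fitted to the Hill equation for AC50.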

[12] = Cell Viability - LYMP2-002 (AID 977)
Method in brief: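 Luminescent ATP readout (CellTiter-Glo, 30 min room temperature) after 24 h compound exposure at 37 C of a human lymphoblastoid line, 2500 cells/well. AC50 values derived by standard Hill fitting of qHTS concentration-response data.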

[13] = Cell Viability - LYMP2-007 (AID 979);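 also: cells exposed to compound for 24 h before reading; nearly all actives have a fitted effect of over 60% in size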
Method in brief: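 Luminescent ATP signal (CellTiter-Glo) serves as the viability read-out after 24 hr compound treatment of lymphoblastoid cells in complete medium at 37 C. Concentration-response data were fitted to the Hill equation to give AC50 values.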

[14] = Cell Viability - LYMP2-014 (AID 983); also: nearly all actives have a fitted effect of over 50% in size
Method in brief: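 Luminescent ATP signal (CellTiter-Glo, 30 min at room temperature) serves as the viability read-out after 24 hr compound exposure at 37 C. Cells were seeded at 2500 per well and settled 5 hr beforehand.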

[15] = Cell Viability - LYMP2-022 (AID 987); also: nearly all actives have a fitted effect of over 55% in size
Method in brief: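 qHTS: human lymphoblastoid cells 2500/well; 5 hr 37 C; cpd added; 24 hr 37 C; CellTiter-Glo, 30 min RT; luminescence. AC50 via Hill fit; tetraoctylammonium bromide positive ctrl.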

[16] = qHTS assay for small molecule agonists of retinoid X receptor alpha signaling (AID 588544); details: HEK293T RXRa-UAS-bla, beta-lactamase reporter, 18 h; 530 nm emission
[17] = target: Retinoic acid receptor RXR-alpha (Homo sapiens) (UniProt P19793); experiment: qHTS assay for small molecule antagonists of retinoid X receptor alpha signaling (AID 588546; active = well fitted inhibition curve with a large enough effect in the signal ratio, with a control signal flat, not every such curve was filed as active; the % refers to the signal ratio;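 also: cells stimulated with 9-cis-retinoic acid as agonist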); details: HEK293T RXRa-UAS-bla, beta-lactamase ratio, antagonist mode
Method in brief: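 Beta-lactamase reporter inhibition, read as CCF4 fluorescence ratio (ex 405, em 460/530 nm) after 2 h at RT. HEK293T UAS-bla cells, 2500/well, were stimulated with 9-cis-RA at 500 or 100 nM final alongside test compound for 18 h at 37 C.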

[18] = target: Voltage-gated inwardly rectifying potassium channel KCNH2 (Homo sapiens) (UniProt Q12809); experiment: qHTS Assay for Small Molecule Inhibitors of the Human hERG Channel Activity (AID 588834);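 also: top concentration of the series differs between compounds; lower thallium flux fluorescence means stronger hERG block; nearly all actives have a fitted effect of over 50% in size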
Method in brief: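 U2OS cells transduced with hERG via BacMam (MOI ~100), plated 2000/well, loaded with FluxOR thallium dye, compound ~10 min, then stimulation buffer; fluorescence decrease read kinetically; AC50 from Hill fits.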

[19] = qHTS assay for small molecule disruptors of the mitochondrial membrane potential - 1 hr assay (AID 651754; calls by dose curve; also: nearly all actives have a fitted effect of over 35% in size)
Method in brief: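 HepG2, 2,000 cells/well, overnight attachment; cpd or DMSO 1 hr, 37C/5% CO2; Mito-MPS dye 30 min, 37C; fluorescence monomer (490/535) and aggregate (540/590).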

[20] = qHTS assay for small molecule agonists of the antioxidant response element (ARE) signaling pathway measured by Nrf2-dependant transcriptional activity (AID 720636; active = well fitted curve in the direction sought with a large enough effect in the repeat runs; an effect the other way counts as inactive or inconclusive)
Method in brief: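 Quantitative HTS format in HepG2 cells stably expressing an ARE-luciferase reporter; 16 hr compound treatment at 37 C, luciferase signal detected with ONE-Glo.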

Voltage-gated inwardly rectifying potassium channel KCNH2 (Homo sapiens), sequence (Q12809 whole entry, looked up): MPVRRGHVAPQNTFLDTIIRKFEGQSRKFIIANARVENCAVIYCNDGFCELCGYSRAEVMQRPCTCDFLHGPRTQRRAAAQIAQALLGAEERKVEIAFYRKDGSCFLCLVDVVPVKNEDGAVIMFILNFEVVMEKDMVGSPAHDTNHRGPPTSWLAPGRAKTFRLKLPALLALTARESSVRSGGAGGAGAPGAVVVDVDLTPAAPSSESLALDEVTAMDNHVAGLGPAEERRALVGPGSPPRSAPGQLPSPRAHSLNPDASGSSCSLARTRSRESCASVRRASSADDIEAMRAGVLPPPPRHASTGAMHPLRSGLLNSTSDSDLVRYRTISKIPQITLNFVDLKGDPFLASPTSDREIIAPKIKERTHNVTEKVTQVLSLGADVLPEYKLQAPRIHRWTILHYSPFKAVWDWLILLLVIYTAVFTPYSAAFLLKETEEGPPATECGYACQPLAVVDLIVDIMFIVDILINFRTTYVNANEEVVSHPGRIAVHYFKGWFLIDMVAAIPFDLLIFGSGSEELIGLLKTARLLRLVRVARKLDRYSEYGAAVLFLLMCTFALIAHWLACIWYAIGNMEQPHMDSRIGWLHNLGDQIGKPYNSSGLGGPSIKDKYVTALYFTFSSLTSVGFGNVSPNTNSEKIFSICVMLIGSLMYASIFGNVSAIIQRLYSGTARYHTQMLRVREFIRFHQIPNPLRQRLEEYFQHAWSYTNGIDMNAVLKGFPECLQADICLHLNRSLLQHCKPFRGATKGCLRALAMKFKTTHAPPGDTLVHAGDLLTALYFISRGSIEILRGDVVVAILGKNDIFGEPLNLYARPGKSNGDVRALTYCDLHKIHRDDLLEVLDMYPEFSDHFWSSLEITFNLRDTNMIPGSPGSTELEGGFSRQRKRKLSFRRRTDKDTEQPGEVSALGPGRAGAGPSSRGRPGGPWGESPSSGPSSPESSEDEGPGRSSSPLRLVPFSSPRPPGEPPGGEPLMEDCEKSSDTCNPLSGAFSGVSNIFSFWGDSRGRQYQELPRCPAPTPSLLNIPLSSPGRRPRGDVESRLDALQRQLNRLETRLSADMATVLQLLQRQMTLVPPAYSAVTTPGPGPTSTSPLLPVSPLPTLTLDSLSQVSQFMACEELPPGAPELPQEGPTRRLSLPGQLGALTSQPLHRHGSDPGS
Retinoic acid receptor RXR-alpha (Homo sapiens), sequence (P19793 whole entry, looked up): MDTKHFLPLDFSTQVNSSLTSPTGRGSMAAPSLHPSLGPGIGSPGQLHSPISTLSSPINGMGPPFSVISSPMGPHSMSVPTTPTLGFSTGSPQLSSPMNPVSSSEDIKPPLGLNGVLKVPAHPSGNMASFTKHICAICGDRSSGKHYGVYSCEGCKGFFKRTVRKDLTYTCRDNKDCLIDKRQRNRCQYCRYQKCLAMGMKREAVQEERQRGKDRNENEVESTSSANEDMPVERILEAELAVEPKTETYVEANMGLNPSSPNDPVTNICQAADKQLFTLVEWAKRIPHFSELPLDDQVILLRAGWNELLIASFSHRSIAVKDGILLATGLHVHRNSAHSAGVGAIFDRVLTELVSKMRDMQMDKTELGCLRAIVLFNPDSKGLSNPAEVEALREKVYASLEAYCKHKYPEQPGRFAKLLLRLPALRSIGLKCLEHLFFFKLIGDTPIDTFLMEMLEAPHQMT

| SMILES | activity change, negative = cytotoxicity [1] | Potency [2] | outcome [3] | outcome [4] | outcome [5] | outcome [6] | Potency [7] | Potency [8] | Potency [9] | Potency [10] | Potency [11] | Potency [12] | Potency [13] | Potency [14] | Potency [15] | max response [16] | max response [17] | Potency [18] | Potency [19] | outcome [20] |
| --- | --- | --- | --- | --- | --- | --- | --- | --- | --- | --- | --- | --- | --- | --- | --- | --- | --- | --- | --- | --- |
| O=[N+]([O-])c1cccc2ccccc12 | 3.57% (inactive) | inactive | inactive | inactive | inactive | inactive | inactive | inactive | inactive | inactive | inactive | inactive | inactive | inactive | inactive | -3.41% and -2.17% | 5.1% (inactive) and -1.16% (inactive) | inactive | inactive | inactive |
| COc1ccc(C=O)cc1OC | -14% (inactive) | inactive | inactive | inactive | inactive | inactive | inactive | inactive | inactive | inactive | inactive | inactive | inactive | inactive | inactive | 17.8% and -5.1% | -9.7% (inactive) and -21.1% (inactive) | inactive | inactive | inactive |
| CCOP(=S)(OCC)SCSC(C)(C)C | 1.25% (inactive) | inactive | inactive | inactive | inactive | inactive | inactive | inactive | inactive | inactive | inactive | inactive | inactive | inactive | inactive | 19.7% and -0.121% | -12% (inactive) and 0.279% (inactive) | – | inactive | inactive |
| ClC(Cl)(Cl)c1ccccc1 | -19.1% (inactive) and -4.39% (inactive) | inactive | inactive | inactive | inactive | inactive | inactive | inactive | inactive | inactive | inactive | inactive | inactive | inactive | inactive | 2.72% and -9.44% | 9.82% (inactive) and 8.91% (inactive) | inactive | inactive | inactive |
| Clc1nc(Cl)nc(Nc2ccccc2Cl)n1 | -3.86% (inactive) | inactive | inactive | inactive | inactive | inactive | inactive | inactive | inactive | inactive | inactive | inactive | inactive | inactive | inactive | -6.76% | 8.47% (inactive) | inactive | inactive | – |
| CCCCOCCOP(=O)(OCCOCCCC)OCCOCCCC | -4.02% (inactive) | inactive | inactive | inactive | inactive | inactive | inactive | inactive | inactive | inactive | inactive | inactive | inactive | inactive | inactive | -10.8% and -2.33% | -9.74% (inactive) and -1.56% (inactive) | – | inactive | inactive |
| ClC(Cl)=C(Cl)Cl | -22.9% (inactive) and 3.64% (inactive) | inactive | inactive | inactive | inactive | inactive | inactive | inactive | inactive | inactive | inactive | inactive | inactive | inactive | inactive | 4.54% and -3.27% | 2.53% (inactive) and 3.68% (inactive) | inactive | inactive | inactive |
| CC(=O)[O-].CC(=O)[O-].O.O.O.[Pb+2] | 11.5% (inactive) and -1.35% (inactive) | inactive | inactive | inactive | inactive | inactive | inactive | inactive | inactive | inactive | inactive | inactive | inactive | inactive | inactive | -8.91% and -19.7% | 27.2% (inactive) and 0.247% (inactive) | inactive | inactive | inactive |
